ClpP mod: qHTS Assay for Activators of ClpP. purified B. subtilis ClpP, FRET peptide cleavage, 20 min. Potency, µM (titrated, usually from 57.5 µM), for inactives: at the top dose activity change, negative = active. hit rate 1.9% among 340,000. AID 651965, 2013; active means well fitted falling curve with a large enough effect; inconclusive means small, poorly fitted or top-dose-only effect; inactive means no such curve, though single readings can be large or run the other way; further: the source files actives as falling curves though it sought activators and does not explain the sign; nearly all actives have a fitted effect of over 65% in size
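Purified B. subtilis ClpP, 10 microg/mL final in Tris/HCl pH8 with KCl, BSA, glycerol and Tween-20, cleaved an Abz/nitrotyrosine-quenched decapeptide. Fluorescence (ex 320, em 430) was read at 0 and 20 min at room temperature. Delta was normalized to 5.8 microM ADEP and DMSO/no-enzyme controls.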
DT40 TDP1 no CPT: qHTS for Inhibitors of human tyrosyl-DNA phosphodiesterase 1 (TDP1): qHTS in cells in absence of CPT; DT40 Tdp1-/- hTDP1 cells, no CPT, ATP luminescence, 48 h; Potency, µM (series often up to 46.2 µM), inactives show at the top dose activity change, negative = growth inhibition, most hits filed as inhibitors; hit rate 15% among 420,000; AID 686978, 2013; further: on the % scale 0 is the no-effect control and ±100 the full control effect; nearly all actives have a fitted effect of over 55% in size
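No-CPT arm: Tdp1-/-;hTDP1 DT40 cells (400/well) plus compounds, incubated ≥48 hr at 37 °C. Readout CellTiter-Glo luminescence.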
TDP1 cell CPT: qHTS for Inhibitors of human tyrosyl-DNA phosphodiesterase 1 (TDP1): qHTS in cells in presence of CPT; AID 686979, 2013; chicken DT40 Tdp1-/-;hTDP1 cells + 20 nM CPT, ATP luminescence, 48 h; hit rate 12% among 420,000; Potency, µM (doses to about 46.2 µM), inactives show top-dose activity change, negative = growth inhibition, most hits filed as inhibitors; further: on the % scale 0 is the no-effect control and ±100 the full control effect; nearly all actives have a fitted effect of over 55% in size
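Chicken DT40 Tdp1-/- cells stably complemented with human TDP1 were seeded at 400 cells/well in medium containing 20 nM camptothecin, exposed to pin-transferred compounds, and grown at 37 °C for at least 48 hr. Viability was read as ATP luminescence.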
TDP1 inh: qHTS Assay for Inhibitors of Tyrosyl-DNA Phosphodiesterase (TDP1). Tyrosyl-DNA phosphodiesterase 1 (Homo sapiens), Q9NUW8. recombinant TDP1, AlphaScreen DNA substrate cleavage. Potency, µM (top dose mostly 130 µM), for the others: at the highest dose activity change, negative = inhibition, usual class: inhibitors. hit rate 0.28% among 350,000; further: on the % scale 0 is the no-effect control and ±100 the full control effect; nearly all actives have a fitted effect of over 40% in size
Target sequence (Q9NUW8 whole entry, looked up): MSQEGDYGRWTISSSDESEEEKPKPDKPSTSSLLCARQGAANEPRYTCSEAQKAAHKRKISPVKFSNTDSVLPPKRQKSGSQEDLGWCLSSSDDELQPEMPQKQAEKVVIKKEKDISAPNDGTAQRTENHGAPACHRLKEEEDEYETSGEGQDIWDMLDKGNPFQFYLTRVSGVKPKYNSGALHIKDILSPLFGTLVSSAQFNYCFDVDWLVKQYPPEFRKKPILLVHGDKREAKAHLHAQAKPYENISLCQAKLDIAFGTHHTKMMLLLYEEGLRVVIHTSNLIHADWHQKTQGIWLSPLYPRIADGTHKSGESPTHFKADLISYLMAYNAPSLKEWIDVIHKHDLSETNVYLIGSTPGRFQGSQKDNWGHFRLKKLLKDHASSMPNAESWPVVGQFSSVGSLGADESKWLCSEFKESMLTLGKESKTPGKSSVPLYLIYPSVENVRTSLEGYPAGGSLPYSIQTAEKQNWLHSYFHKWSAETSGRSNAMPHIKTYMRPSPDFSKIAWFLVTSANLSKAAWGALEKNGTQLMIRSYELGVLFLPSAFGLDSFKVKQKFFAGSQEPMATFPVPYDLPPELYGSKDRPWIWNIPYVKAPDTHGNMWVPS
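Compounds were preincubated with Tdp1 (1 nM final) for 15 min at room temperature before substrate (15 nM final) started a 5 min reaction; beads (10 ug/ml final) were then added for 10 min before AlphaScreen detection.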
The depositor's hits bear a star; ? = inconclusive; . = no result shown; ! = not active in a repeat; [ ] = remark or other dose. Sampled rows, rich in hits. Any-hit rate of the full collection: about 17%. Unless noted, the call rests on the fitted dose curve; in most records, active means well fitted curve in the direction sought with a large enough effect; inconclusive means small, poorly fitted or top-dose-only effect, or another doubt; inactive means no such curve, though single readings can be large; an effect the other way counts as inactive or inconclusive. Potency means the concentration at half of the fitted maximal effect.

SMILES | ClpP mod | DT40 TDP1 no CPT | TDP1 cell CPT | TDP1 inh
CCCCCCCOC(=O)C[N+](C)(C)CCOC1CC2CCC1(C)C2(C)C (stereo not given) | . | 1.6µM* | 1.5µM* | -6%
O=C(Cc1cccs1)NC1(C(=O)NC2CCCC2)CCCCC1 | 25µM* | -23% | ? | 8%
CCOC(=O)N1CCN(Cc2c(O)ccc3ccccc23)CC1 | . | 2% | -21% | 8%
Cc1cc2oc(=O)cc(CN3CCN(c4ccccc4)CC3)c2cc1Cl | -2% | -4% | -2% | .
Cc1ccc(C2CC(=O)c3cnc(N4CCN(c5ccccc5)CC4)nc3C2)cc1 (stereo not given) | 0% | 16µM* | ? | 3%
COc1ccc(-c2nnc(NC(=O)c3ccc(S(=O)(=O)N4CCCc5ccccc54)cc3)o2)cc1 | -5% | 5.6µM* | 3.2µM* | 13%
NCc1cn(Cc2ccccc2)nc1-c1ccccc1 | -2% | ? | 11µM* | 2%
COc1ccc(CCN2C(=S)N(C)C(=O)C2CC(=O)Nc2ccc(OC)cc2)cc1 (stereo not given) | . | ? | 12µM* | 0%
O=C(c1ccc(Cl)cc1)N1CCC(c2ccncc2)CC1 | -2% | -72% | ? | -6%
CC1(C)CC(=Cc2ccccc2[N+](=O)[O-])C(=O)c2ccccc21 | 0% | 16µM* | -30% | .
CCCC[C@@H](CNC)NC[C@H](Cc1ccc(O)cc1)NCCc1ccc(OCC)cc1 | -1% | 3.3µM* | 5.2µM* | .
COc1ccc(C(C)(NC(C)=O)c2nc(-c3cccc(NC(C)=O)c3)cs2)cc1 (stereo not given) | 0% | ? | ? | .
CS(=O)(=O)c1ccc(-c2nnc(NC(=O)c3ccc(S(=O)(=O)N4CCCC4)cc3)o2)cc1 | -1% | 6% | 0% | .
Oc1cc(O)cc(/C=C/c2ccc(O)c(O)c2)c1 | 5% | 0.65µM* | 10µM*! | 2%
CCN(c1ccccc1)S(=O)(=O)c1ccc(C(=O)Nc2ncccc2C)cc1 | -4% | -10% | 1% | .
COc1ccc(-c2nc(-c3ccccc3)nc(Cl)c2C#N)cc1 | 32µM* | 10µM* | ? | 0%
Cc1ccc(CN2C(=O)CC(c3ccc(Cl)cc3)c3c(C)nn(-c4nc(C)cc(C)n4)c32)cc1 (stereo not given) | 2% | 21µM* | ? | 2%
O=C(NCCn1ccc2ccccc21)c1ccc(Cl)cc1 | -1% | ? | ? | -9%[12.3 µM]
Cn1c2nc(=O)[nH]c(=O)c-2cc2ccccc21 | 18µM* | -32% | 11% | .
CCOc1cccc2cc(C(=O)NCc3ccc(OC)cc3)c(=N)oc12 | -2% | ? | 26µM* | 1%
O=C(NCCCn1ccnc1)c1ccc(COc2ccccc2)o1 | 2% | -10% | -13% | .
CC12CC(c3ccccc3O1)C(C(=O)N1CCOCC1)C(=O)N2 (stereo not given) | -1% | -4% | -1% | 5%
CCc1c(Cl)nc(N)nc1Nc1ccccc1C | -3% | ? | ? | .
Cn1c(=O)c2c(nc(NCc3ccco3)n2CC(O)COc2ccccc2)n(C)c1=O (stereo not given) | -4% | 9.2µM* | ? | 0%
N#Cc1c(NC(=O)c2ccccc2)sc2c1CCC2 | -18% | 16µM* | 18µM* | -2%
SMILES | ClpP mod | DT40 TDP1 no CPT | TDP1 cell CPT | TDP1 inh
CCc1ccccc1NC(=O)CCn1nc(C)c2c(C)n(-c3ccccc3)nc2c1=O | -1% | -3% | 2% | 8%
CCN(C(=O)c1ccc2c(=O)n3c(nc2c1)CCCCC3)c1cc(C)ccc1C | 2% | ? | ? | -5%
CC(=O)Nc1ccc2nc(NC(=O)COc3ccccc3C)sc2c1 | -1% | -1% | -10% | 5%
CC(=O)c1cccc(CN2CCC(CO)(CCCc3ccccc3)CC2)c1 | 0% | 23µM* | ? | -1%
CCOC(=O)C1(Cc2ccc(Cl)cc2)CCN(C(=O)c2sc(C)nc2C)CC1 | 1% | 9.2µM* | 12µM* | 7%
CN(C)c1ccc(-n2cccc2/C=C/[N+](=O)[O-])cc1 | 2% | 4.1µM* | 16µM* | 11%
COc1ccc(C2CC(=O)c3cnc(N4CCN(Cc5ccccc5)CC4)nc3C2)cc1 (stereo not given) | -17% | 23µM* | ? | 0%
COc1cc(/C=C/C(=O)c2ccc(C)c([N+](=O)[O-])c2)cc(OC)c1O | -1% | 15µM* | 16µM* | 0%
CC(C)c1cnc2c(c1SCC(=O)NC(C)(C)C)c(=O)n(C)c(=O)n2C | -1% | -18% | 4% | -3%
Cn1c(C(=O)N2CCN(Cc3ccccc3)CC2)cc2c(=O)n(C)c3ccccc3c21 | -10% | ? | 18µM* | 2%
COC(=O)c1ccccc1NC(=O)c1c(C)oc2ncn(C)c(=O)c12 | 0% | -18% | 1% | 1%
CC(NC(=O)c1cccc(S(=O)(=O)N2CCN(Cc3ccccc3)CC2)c1)c1ccc(Br)cc1 (stereo not given) | 25µM* | ? | ? | 0%
COCc1ccc(CN2CCCCC2C(=O)Nc2ccc(Oc3ccccc3)nc2)o1 (stereo not given) | 0% | ? | ? | 3%
CCCCOCCCNC(=O)C[C@@H]1C[C@@]2(C(=O)OCC)CCCC=C2N(CCc2ccc(OC)c(OC)c2)C1=O | -2% | ? | 21µM* | .
COc1ccccc1NC(=O)Cc1nnc(SCC(=O)Nc2ccccc2F)n1C | . | ? | 16µM* | 0%
CC(=O)c1ccc(N2CCN(c3ccc(S(=O)(=O)NCCCN(C)C)cc3[N+](=O)[O-])CC2)cc1 | 2% | 23µM* | 23µM* | 5%
CCOC(=O)C1(CC2CCCCO2)CCN(Cc2nc(C(C)C)cs2)CC1 (stereo not given) | -2% | ? | 16µM* | 3%
CN(C)c1ccc(N/C=C/C(=O)C(C)(C)C)cc1 | -3% | ? | 18µM* | 9%
COCCNc1nc(CSc2ccccc2)nc2sc(C)c(C)c12 | 28µM* | ? | ? | ?
O=C(NCCN1CCOCC1)c1ccc(Cl)c(S(=O)(=O)N2CCCCC2)c1 | -3% | -1% | -23% | 3%[56.1 µM]
CC(C)NCC(O)COc1ccc(Br)cc1 (stereo not given) | . | -18% | 3% | 5%
CC(=O)Oc1ccccc1C(=O)N1CCN(S(=O)(=O)c2ccc3ccccc3c2)CC1 | -7% | ? | ? | .
CCCCNC(=O)C1(C)CCC(=O)N1CCOC (stereo not given) | -3% | 1% | 1% | .
